For some assays here: Measured potencies and affinities stand elsewhere.

Holding throughout (design): scale not given: direction of the effect not stated beside the values
Assay [1] addresses Protein translocase subunit SecA (Escherichia coli (strain K12)) (UniProt P10408). The assay is described as follows: Assay to Identify E. coli SecA ATPase Inhibitors. Format: functional. The note with it: 30 µM.
For assay [2], the target named is T1, Ubiquitin-activating enzyme e1, putative (Leishmania donovani (strain BPK282A1)) (UniProt E9BSI1).
T1 sequence (whole entry): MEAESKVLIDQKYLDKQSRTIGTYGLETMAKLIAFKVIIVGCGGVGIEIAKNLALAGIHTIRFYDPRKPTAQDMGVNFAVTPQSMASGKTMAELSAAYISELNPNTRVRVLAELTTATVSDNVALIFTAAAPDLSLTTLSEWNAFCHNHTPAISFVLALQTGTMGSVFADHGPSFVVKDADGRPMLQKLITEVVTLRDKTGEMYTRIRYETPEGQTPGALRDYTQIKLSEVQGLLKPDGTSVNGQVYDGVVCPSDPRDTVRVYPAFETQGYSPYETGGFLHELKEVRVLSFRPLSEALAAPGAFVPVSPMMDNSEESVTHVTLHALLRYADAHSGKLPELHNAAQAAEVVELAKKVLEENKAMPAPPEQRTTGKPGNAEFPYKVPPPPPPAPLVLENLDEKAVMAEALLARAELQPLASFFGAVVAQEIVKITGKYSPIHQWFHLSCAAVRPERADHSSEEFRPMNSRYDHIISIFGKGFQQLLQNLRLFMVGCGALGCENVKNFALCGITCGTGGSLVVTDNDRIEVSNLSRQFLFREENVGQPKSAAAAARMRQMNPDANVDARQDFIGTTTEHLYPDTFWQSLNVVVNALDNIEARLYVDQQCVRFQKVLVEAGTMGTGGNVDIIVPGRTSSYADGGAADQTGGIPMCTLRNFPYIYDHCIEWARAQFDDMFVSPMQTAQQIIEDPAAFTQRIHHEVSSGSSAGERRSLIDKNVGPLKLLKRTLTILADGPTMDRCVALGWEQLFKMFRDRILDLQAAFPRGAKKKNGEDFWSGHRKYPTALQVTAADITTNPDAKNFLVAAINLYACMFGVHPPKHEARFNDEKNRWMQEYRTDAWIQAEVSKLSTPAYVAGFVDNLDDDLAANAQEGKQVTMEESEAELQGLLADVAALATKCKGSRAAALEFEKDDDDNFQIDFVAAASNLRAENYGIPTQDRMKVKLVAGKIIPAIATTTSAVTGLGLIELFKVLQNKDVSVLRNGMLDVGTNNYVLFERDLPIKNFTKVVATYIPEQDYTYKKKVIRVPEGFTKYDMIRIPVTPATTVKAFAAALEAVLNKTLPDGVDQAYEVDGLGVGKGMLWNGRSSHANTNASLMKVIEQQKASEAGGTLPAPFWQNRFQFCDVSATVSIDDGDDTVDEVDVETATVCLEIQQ
Put plainly: Leishmania donovani Ubiquitin Activating Enzyme (LdE1). Format: functional. Conditions: 30 µM.

For assay [3], the target named is AMP-activated protein kinase, AMPK (Homo sapiens) (UniProt P54646+O43741+P54619+Q9UGJ0+Q9Y478+Q13131+Q9UGI9). The assay is described as follows: AMP-dependent Kinase enzyme assay. An in vitro enzyme assay that detects ADP turnover that is directly proportional to AMPK activity. This uses naive AMPK that is activated during the assay with MK-8722. Format: functional. The note with it: 30 µM.

Assay [4] addresses Sialic acid-binding Ig-like lectin 9 (Homo sapiens) (UniProt Q9Y336). The assay is described as follows: Hs-Siglec9 ALPHAscreen SOP 20170721. Conditions: 10 µM.
Another assay concerns Trypanosoma cruzi. Put plainly: Trypanosoma cruzi phosphomannomutase and mannose-1-phosphate guanylyltransferase assay. Format: functional. The note with it: 10 µM.
In assay [5] the target is T2, Arginase-2, mitochondrial (Homo sapiens) (UniProt P78540).
T2 sequence (whole entry): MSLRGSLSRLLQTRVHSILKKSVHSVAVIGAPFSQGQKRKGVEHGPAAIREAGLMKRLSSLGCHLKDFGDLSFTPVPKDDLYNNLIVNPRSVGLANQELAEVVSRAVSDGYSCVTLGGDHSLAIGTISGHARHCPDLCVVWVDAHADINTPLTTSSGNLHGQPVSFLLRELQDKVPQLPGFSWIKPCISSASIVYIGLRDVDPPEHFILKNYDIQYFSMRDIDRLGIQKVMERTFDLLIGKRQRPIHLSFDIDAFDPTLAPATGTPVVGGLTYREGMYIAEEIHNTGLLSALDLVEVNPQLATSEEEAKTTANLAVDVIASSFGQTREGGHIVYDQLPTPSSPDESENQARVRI
Put plainly: in vitro enzyme assay to detect the production of urea directly proportional to the activity of Arginase II. Also: in the data most compounds retested in dose-response had high values. Format: functional. The note with it: 33.3 µM.

Assay [6] addresses T3, Proteasome subunit beta (Trypanosoma cruzi) (UniProt O96673).
T3 sequence (whole entry): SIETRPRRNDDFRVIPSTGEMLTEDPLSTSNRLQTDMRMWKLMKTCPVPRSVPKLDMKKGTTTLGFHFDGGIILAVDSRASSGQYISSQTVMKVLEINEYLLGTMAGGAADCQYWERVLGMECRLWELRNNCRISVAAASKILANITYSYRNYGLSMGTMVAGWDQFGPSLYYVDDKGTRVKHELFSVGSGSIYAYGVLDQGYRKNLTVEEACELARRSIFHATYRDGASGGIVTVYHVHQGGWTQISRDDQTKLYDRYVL
Put plainly: Trypanosoma cruzi proteasome chymotrypsin-like activity (TcProtChymo) assay. Also: in the data most compounds retested in dose-response had high values. Conditions: 9.37 µM. Format: functional.

The species entered for a further assay is Homo sapiens. Put plainly: To identify inhibition of the IFN signalling (Jak-Stat) pathway via expression of an eGFP reporter gene under the control of an IFN-stimulated response element (ISRE) containing MxA promoter. Format: functional. The note with it: 30 µM. Background: A reporter such as luciferase makes a cellular process visible.
The target of assay [7] is T4, Tyrosyl-tRNA synthetase, putative (Trypanosoma cruzi (strain CL Brener)) (UniProt Q4DSP6).
T4 sequence (whole entry): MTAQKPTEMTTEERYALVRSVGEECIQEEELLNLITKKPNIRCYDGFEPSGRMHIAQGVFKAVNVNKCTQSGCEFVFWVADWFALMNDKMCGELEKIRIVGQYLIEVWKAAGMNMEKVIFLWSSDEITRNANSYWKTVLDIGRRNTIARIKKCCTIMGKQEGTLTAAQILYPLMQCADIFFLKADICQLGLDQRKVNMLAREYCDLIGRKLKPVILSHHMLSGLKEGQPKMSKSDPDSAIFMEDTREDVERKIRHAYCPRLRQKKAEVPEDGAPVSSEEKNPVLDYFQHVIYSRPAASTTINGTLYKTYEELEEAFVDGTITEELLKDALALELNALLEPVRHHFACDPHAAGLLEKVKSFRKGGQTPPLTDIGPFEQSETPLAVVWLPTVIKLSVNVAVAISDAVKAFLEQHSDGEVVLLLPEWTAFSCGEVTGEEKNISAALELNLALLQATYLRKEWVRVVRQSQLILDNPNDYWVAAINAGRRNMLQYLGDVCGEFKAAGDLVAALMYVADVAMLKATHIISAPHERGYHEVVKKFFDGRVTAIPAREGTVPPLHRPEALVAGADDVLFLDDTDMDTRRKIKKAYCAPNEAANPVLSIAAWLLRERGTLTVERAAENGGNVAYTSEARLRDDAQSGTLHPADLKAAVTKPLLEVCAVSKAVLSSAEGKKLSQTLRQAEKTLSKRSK
The assay is described as follows: Trypanosoma cruzi tyrosyl tRNA synthetase (TcYRS) _High Tyrosine SOP. Also: in the data most compounds retested in dose-response had high values. Format: functional. The note with it: 30 µM.

For assay [8], the target named is T4, Tyrosyl-tRNA synthetase, putative (Trypanosoma cruzi (strain CL Brener)). Put plainly: Trypanosoma cruzi tyrosyl tRNA synthetase (TcYRS) SOP. Format: functional. Conditions: 30 µM.
Assay [9] addresses Chromo domain-containing protein 1 (Saccharomyces cerevisiae (strain ATCC 204508 / S288c) (Baker's yeast)) (UniProt P32657). The assay is described as follows: ScCHD-1 Enzyme Inhibition Assay. Also: in the data most compounds retested in dose-response had high values. Format: functional. Conditions: 30 µM.

Sequence of Protein translocase subunit SecA (Escherichia coli (strain K12)) (P10408 whole entry): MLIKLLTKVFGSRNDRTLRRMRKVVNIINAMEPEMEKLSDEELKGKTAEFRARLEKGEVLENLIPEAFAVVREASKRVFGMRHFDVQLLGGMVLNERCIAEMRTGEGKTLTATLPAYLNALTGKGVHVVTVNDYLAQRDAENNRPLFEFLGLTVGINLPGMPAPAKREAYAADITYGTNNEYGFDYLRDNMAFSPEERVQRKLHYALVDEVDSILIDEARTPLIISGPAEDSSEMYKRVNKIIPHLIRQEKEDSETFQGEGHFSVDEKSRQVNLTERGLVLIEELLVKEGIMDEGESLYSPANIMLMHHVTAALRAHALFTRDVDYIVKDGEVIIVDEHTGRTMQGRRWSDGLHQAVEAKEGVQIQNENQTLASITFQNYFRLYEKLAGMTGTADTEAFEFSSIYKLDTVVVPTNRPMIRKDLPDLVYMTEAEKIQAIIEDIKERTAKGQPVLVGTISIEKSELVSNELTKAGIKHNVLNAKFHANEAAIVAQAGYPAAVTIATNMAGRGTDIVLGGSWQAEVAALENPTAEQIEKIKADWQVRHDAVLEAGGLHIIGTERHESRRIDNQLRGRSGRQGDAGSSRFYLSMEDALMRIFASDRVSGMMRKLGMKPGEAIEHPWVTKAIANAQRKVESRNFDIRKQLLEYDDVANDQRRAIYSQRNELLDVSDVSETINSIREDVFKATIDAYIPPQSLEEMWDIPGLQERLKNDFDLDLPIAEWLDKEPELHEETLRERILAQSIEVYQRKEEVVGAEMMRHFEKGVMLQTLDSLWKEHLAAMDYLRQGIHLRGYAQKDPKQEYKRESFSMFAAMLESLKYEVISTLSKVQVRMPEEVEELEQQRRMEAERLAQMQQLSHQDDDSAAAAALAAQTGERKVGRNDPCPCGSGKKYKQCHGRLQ
Sequence of Chromo domain-containing protein 1 (Saccharomyces cerevisiae (strain ATCC 204508 / S288c) (Baker's yeast)) (P32657 whole entry, the tested form may be a part): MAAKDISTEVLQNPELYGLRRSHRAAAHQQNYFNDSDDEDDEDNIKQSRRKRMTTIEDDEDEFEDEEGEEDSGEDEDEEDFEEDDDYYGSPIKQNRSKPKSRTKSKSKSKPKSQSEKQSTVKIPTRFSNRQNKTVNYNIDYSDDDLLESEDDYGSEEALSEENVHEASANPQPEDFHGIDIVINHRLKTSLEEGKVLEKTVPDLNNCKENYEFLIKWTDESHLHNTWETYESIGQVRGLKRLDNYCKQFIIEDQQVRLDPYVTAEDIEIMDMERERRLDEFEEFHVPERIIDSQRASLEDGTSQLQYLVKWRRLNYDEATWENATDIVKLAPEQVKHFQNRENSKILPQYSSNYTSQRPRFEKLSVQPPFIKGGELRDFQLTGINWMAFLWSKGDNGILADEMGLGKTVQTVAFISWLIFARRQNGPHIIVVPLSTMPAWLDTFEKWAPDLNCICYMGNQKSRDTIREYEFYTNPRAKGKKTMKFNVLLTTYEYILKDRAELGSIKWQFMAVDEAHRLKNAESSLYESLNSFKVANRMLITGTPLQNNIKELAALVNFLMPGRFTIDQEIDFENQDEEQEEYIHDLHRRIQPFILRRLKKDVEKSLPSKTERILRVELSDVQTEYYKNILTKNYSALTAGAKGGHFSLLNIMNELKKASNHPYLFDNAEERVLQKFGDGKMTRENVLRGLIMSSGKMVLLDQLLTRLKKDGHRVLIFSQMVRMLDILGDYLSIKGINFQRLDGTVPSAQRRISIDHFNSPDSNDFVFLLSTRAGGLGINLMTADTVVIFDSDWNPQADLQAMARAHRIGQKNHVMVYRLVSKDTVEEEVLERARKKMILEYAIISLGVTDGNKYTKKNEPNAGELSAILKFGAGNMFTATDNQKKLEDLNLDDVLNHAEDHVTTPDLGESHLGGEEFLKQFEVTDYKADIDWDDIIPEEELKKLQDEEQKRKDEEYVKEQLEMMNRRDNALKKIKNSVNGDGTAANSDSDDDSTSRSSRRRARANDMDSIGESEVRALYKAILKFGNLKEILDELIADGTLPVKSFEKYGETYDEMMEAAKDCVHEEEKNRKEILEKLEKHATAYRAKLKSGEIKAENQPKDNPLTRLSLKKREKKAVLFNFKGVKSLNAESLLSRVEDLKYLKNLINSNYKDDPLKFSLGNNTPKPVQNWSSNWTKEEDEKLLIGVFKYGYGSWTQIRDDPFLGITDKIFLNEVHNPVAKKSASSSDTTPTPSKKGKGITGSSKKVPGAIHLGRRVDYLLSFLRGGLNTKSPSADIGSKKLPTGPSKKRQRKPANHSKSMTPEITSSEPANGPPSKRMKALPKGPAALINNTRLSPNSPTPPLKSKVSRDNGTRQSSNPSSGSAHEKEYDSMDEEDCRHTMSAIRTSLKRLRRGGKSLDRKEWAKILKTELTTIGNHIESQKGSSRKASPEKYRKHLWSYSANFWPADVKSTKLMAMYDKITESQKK
Sequence of Sialic acid-binding Ig-like lectin 9 (Homo sapiens) (Q9Y336 whole entry): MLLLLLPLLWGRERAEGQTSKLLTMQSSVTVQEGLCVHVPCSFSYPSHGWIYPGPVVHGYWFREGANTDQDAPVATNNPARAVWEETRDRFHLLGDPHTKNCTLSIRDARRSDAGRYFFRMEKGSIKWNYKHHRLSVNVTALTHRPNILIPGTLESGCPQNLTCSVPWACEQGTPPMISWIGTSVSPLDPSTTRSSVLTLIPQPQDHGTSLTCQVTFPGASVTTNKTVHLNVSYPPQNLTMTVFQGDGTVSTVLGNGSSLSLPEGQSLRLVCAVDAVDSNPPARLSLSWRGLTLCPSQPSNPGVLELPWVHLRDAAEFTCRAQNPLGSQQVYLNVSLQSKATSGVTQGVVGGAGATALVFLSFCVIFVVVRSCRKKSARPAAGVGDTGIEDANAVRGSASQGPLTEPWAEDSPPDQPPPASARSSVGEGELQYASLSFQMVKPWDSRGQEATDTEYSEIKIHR

As to `COCC(=O)N1CC[C@H]2C[C@H](C)O[C@@H]2C1`, the Percent Effect in [1] was -3.06%; in assay [2] it was 13.3%; in [3] it was 4.66%; in assay [4], -5.49%; in the assay on Trypanosoma cruzi, 4.53%; in assay [5], -2.56%. The Percent Effect is 17.4% in assay [6]; -11.4% in the assay filed under Homo sapiens; 7.45% in [7]; 14.1% in assay [8]; -3.21% in assay [9].
As for `COc1cc(CN2CCN(c3cccc(OC)c3)C(=O)C2)cc(OC)c1`, the Percent Effect was -1.99% in assay [1]; 1.39% in [2]; -1.82% in [3]; -5.46% in [4]; -5.34% in the assay on Trypanosoma cruzi; -4.42% in assay [5]. The Percent Effect in assay [6] was 10.9%; in the assay filed under Homo sapiens it was -15.2%; in [7], 2.1%; in assay [8], 2.56%; in assay [9], -2.05%.
Take `CC(C)N(C)Cc1cnc2n1CCN(C(=O)NC1CCCC1)C2`: the Percent Effect in assay [1] is -1.5%; in assay [2], 0%; in assay [3], 9.85%; in [4], -1.01%; with Trypanosoma cruzi, -7.09%; in assay [5], 3.96%. Further, the Percent Effect in [6] stood at 13.7%; in the assay listed under Homo sapiens, 7.83%; in assay [7] it was 1.06%; in assay [8], 1.28%; in [9], 0.39%.
Turning to `COCCOc1ccc(NC(=O)C2CC(=O)N(C)C2)cn1` (stereo not given), the Percent Effect in assay [1] was 0.0993%; in assay [2], 12.7%; in assay [3], -16.4%; in assay [4], -3.76%; with Trypanosoma cruzi, -5.95%; in assay [5], 6.46%. Moreover, the Percent Effect in assay [6] was 1.06%; in the assay filed under Homo sapiens it was 23.3%; in assay [7], 1.48%; in assay [8], 11.4%; in assay [9], -5.38%.
Regarding `CCn1ccnc1CN(C)C1CCCN(CCc2ccccc2)C1` (stereo not given), the Percent Effect was -7.05% in assay [1]; 0% in assay [2]; 0.137% in assay [3]; 4.16% in assay [4]; -3.64% in the assay on Trypanosoma cruzi; 4.14% in assay [5]. Besides, the Percent Effect in assay [6] was 0.832%; in the assay listed under Homo sapiens it was -8.38%; in assay [7], 5.38%; in assay [8] it was 3.7%; in assay [9] it was 2.42%.
As to `Cc1cc(C)n(CC(=O)NC(Cc2ccsc2)c2ccccn2)c(=O)n1` (stereo not given), the Percent Effect in assay [1] is -10.3%; in [2], 12.2%; in [3], -6.03%; in assay [4], 12.5%; in the assay on Trypanosoma cruzi, 8.5%; in assay [5], -4.87%. For the same compound, the Percent Effect was 9.2% in [6]; -8.13% in the assay filed under Homo sapiens; 5.38% in assay [7]; 11.7% in [8]; -22.9% in assay [9].
As for `Cn1c(CN2CCOC(c3nc(C(C)(C)C)n[nH]3)C2)nnc1C1CC1` (stereo not given), the Percent Effect in assay [1] is -7.68%; in [2] it was -26%; in assay [3] it was -4.74%; in assay [4], -20.2%; in the assay with Trypanosoma cruzi, 7.35%; in [5] it was -8.63%. The Percent Effect is 4.93% in assay [6]; -6.09% in the assay filed under Homo sapiens; 3.81% in assay [7]; 18.8% in assay [8]; -22.6% in [9].
`CCS(=O)(=O)N1CCC[C@]2(C(=O)N(C)C)CN(c3ccccn3)C[C@@H]2C1`: the Percent Effect in assay [1] is -6.08%; in assay [2], 5.33%; in [3], 2.98%; in assay [4], 0.0913%; in the assay with Trypanosoma cruzi it was 4.05%; in assay [5], -50%. The Percent Effect in assay [6] was 10.1%; in the assay filed under Homo sapiens, -17%; in [7] it was 3.12%; in [8], 12.5%; in assay [9], -5.8%.
In the case of `CC1=N[C@@]2(CC[C@@H]3CN(Cc4ccccc4F)C[C@@H]32)C(=O)N1CC1CC1`, the Percent Effect was -5% in assay [1]; 0% in [2]; 5.98% in [3]; -2.03% in [4]; -0.195% with Trypanosoma cruzi; -2.5% in [5]. Further, the Percent Effect is 2.96% in assay [6]; 11.1% in the assay filed under Homo sapiens; 4.95% in [7]; 3.66% in [8]; 1.49% in assay [9].
`O=C(NCCNC(=O)N1CCC(c2ccccc2)C1)C1CC1` (stereo not given): the Percent Effect in assay [1] is -2.18%; in assay [2], 18.9%; in assay [3], -5.02%; in assay [4] it was 22%; in the assay with Trypanosoma cruzi it was 4.44%; in [5], 2.38%. Moreover, the Percent Effect was 15.5% in assay [6]; 8.1% in the assay filed under Homo sapiens; 2.65% in assay [7]; 14.6% in [8]; -0.679% in assay [9].

These data come from ChEMBL document CHEMBL3988442, “University of Dundee, Small-Polar-MMV Screening Library” (2021).
